M1 PAM: potentiates human M1 receptor response to acetylcholine; CHO-K1 hM1, Fluo-8 calcium fluorescence, ACh EC20; 0% = ACh EC20, 100% = maximal ACh; activation, % at 3 µM; 0.088% of 360,000 active; in the data active = activation above about 19%, passing the limit was not always enough
Target sequence (P11229 whole entry, looked up): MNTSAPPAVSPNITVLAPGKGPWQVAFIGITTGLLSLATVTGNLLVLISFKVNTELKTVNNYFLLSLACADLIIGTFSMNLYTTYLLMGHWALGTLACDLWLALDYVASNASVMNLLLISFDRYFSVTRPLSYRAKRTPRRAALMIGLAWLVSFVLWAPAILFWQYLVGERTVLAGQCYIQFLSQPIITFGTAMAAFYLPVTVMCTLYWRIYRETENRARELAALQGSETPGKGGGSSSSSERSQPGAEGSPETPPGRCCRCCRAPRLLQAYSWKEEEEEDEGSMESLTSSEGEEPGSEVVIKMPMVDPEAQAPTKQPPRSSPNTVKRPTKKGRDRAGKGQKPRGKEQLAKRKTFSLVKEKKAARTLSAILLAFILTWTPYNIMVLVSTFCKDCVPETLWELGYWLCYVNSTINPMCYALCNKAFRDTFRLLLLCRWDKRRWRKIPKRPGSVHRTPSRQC
M1 PAM parental: nonselective activator or artifact in parental CHO-K1 calcium assay | activation, % at 3 µM | AID 602247 | ATP EC20, Fluo-8 calcium fluorescence; 0% at ATP EC20, 100% at ATP max | 0.02% of 360,000 active;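 active = activation above the run cutoff, the mean activation of all test compounds plus 3 SD, cut at about 40% in these data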;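 also: peak over basal fluorescence ratio in a 140 s read after ATP addition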
M1 ag: activates human CHRM1 receptor; activation, % at 3 µM; 0.33% of 360,000 active; CHO-K1 hM1, Fluo-8 calcium fluorescence, agonist mode; 0% DMSO, 100% acetylcholine EC100; P11229;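 active = activation above the run's mean compound activation plus 3 SD, cut at about 16% in these data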;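 also: peak over basal fluorescence ratio within a 140 s kinetic read after compound addition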
CHRM1 antagonist: blocks human M1 muscarinic receptor; 1.3% of 360,000 active; inhibition, % at 3 µM; CHO-K1 hM1, Fluo-8 calcium fluorescence, ACh EC80 antagonist; P11229;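 active = percent inhibition above its own plate's cutoff, namely the mean of that plate's compound wells plus 3 SD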;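 also: peak over basal fluorescence ratio during 140 s after agonist addition; 0% = ACh EC80 plus DMSO and 100% = DMSO alone without agonist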
M1 ag parental: M1 agonist counterscreen hit in parental CHO-K1 cells. 0.48% of 360,000 active. Fluo-8 calcium fluorescence; scaled to maximal ATP response, vehicle zero. activation, % at 3 µM; in the data active = activation above about 15%;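 also: untransfected CHO-K1 host cells lacking M1 receptor as counterscreen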
CHO-K1 Ca antag: nonselective inhibitor or artifact in parental CHO-K1 cells | ATP-induced calcium, Fluo-8 fluorescence | inhibition, % at 3 µM | 0.6% of 360,000 active | AID 602250;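 active = inhibition above a per-plate cutoff, the plate's mean sample inhibition plus 3 SD, cut at about 24% in these data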;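 also: 0% = DMSO plus EC80 ATP and 100% = DMSO alone without ATP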
Numbers without * were called inactive. An excerpt weighted towards active compounds, which were near 2.3% of everything screened.

SMILES	M1 PAM	M1 PAM parental	M1 ag	CHRM1 antagonist	M1 ag parental	CHO-K1 Ca antag
CCOC(=O)c1c(N)sn(-c2ccccc2C)c1=S	-9	-2	-4	34*	0	2
Cc1ccc(-c2c(C(=O)N/N=C/c3ccc(C)o3)nnn2-c2nonc2N)cc1	1	17	-3	-1	0	-1
C[C@H]1CN([C@@H](C)CO)C(=O)Cc2cc(NS(=O)(=O)c3cccs3)ccc2O[C@H]1CN(C)S(=O)(=O)c1cn(C)cn1	-6	6	-9	9	1	-12
Cc1cccc(OCC(=O)NCC(=O)N/N=C/c2cc(Br)ccc2OCc2ccccc2)c1	5	6	-9	3	18*	14
COc1ccc(Nc2nc(C)nc3c2nnn3Cc2ccccc2Cl)c(OC)c1	-7	-9	-3	4	0	5
O=[N+]([O-])c1cccc(COc2ccc(CN3CCCC3)cc2)c1	-30	13	-8	59*	2	-12
Cc1cccc(C)c1NC(=O)c1csc([C@@H]2O[C@H](CO)[C@H](O)[C@H](O)[C@H]2O)n1	15	20	0	-22	0	1
Oc1ccc(/C=N/Nc2nc(-c3cccnc3)nc3ccccc23)c(O)c1	-3	12	-1	9	6	-5
Cc1ccc(S(=O)(=O)c2c(N)n(NC(=O)c3ccccc3C)c3nc4ccccc4nc23)cc1	3	19	-5	-7	2	0
O=C(COC(=O)c1cccc(Br)c1)Nc1ccc2[nH]c(=O)[nH]c2c1	-8	-15	-5	14	0	7
CCOC(=O)C(C(=O)OCC)c1c([N+](=O)[O-])c(=O)n2c3c(cccc13)CCC2	9	17	-6	-15	1	-9
CCOc1ccc(CCNC(=O)CSc2nnnn2C)cc1OCC	3	15	-7	2	16*	1
Cc1cc(C)nc(/N=C(\N)Nc2ccc(SC(F)F)cc2)n1	-28	-18	19*	31	30*	15
CCOC(=O)C1(CCOc2ccccc2)CCN(Cc2ccc(OC)cc2)CC1	-8	11	3	13	18*	5
COc1ccc2ccccc2c1C=NN1CCCCC1	-9	-13	21*	9	0	0
CCOc1ccccc1N1CCN(C(=O)c2cc(S(=O)(=O)N3CCCCC3)ccc2C)CC1	-16	-15	-2	31*	6	5
COc1cccc(C2SCC(=O)N2c2ccc(Br)cc2)c1OC (stereo not given)	-27	13	-11	74*	0	-9
FC(F)(F)c1cccc(NC(=S)N2CCN(c3cccc(C(F)(F)F)c3)CC2)c1	-15	-3	-4	38*	0	12
CCOC(=O)COc1nc(-c2ccc(Cl)cc2)cc(-c2ccco2)c1C#N	8	10	2	-3	12	3
O=C1C2C3C=CC(C2C(=O)N1CCO)C1C(=O)N(CCO)C(=O)C31 (stereo not given)	4	13	-3	-9	3	-12
Cc1c(/C=C/C(=O)c2ccccc2)cnn1C	0	8	-1	1	16*	-1
Cc1c(Cl)cccc1NC(=S)N1CCN(Cc2ccccc2)CC1	6	18	19*	-7	1	-10
Cc1ccc(-c2nn3cnnc3c3ccccc23)cc1C	7	-4	-4	-14	0	24*
C[C@H](CO)N1C[C@H](C)[C@@H](CN(C)C(=O)Nc2ccc3c(c2)OCO3)Oc2c(NC(=O)Nc3ccc4c(c3)OCO4)cccc2C1=O	-16	-3	-3	36*	5	-1
COc1ccc(S(=O)(=O)N2CCCCC2)cc1NC(=O)CNc1ccc(F)cc1C	11	17	-3	-7	3	-10
SMILES	M1 PAM	M1 PAM parental	M1 ag	CHRM1 antagonist	M1 ag parental	CHO-K1 Ca antag
CCc1ccc(OCC(=O)NNC(=O)CNC(=O)c2ccc(Br)o2)cc1	6	-1	-2	-8	-1	-10
C=CCN(c1ccccc1)S(=O)(=O)c1cccc(C(=O)NCC(c2ccccc2OC)N2CCCC2)c1 (stereo not given)	-24	-10	-8	50*	-1	-14
O=C(Nc1ccc2c(c1)OCO2)Nc1ccc2c(c1)OCO2	9	-4	-5	-7	1	8
Cc1ccc(N(C)S(=O)(=O)c2cccc(C(=O)OCC(=O)c3c(N)n(C)c(=O)n(C)c3=O)c2)cc1	-16	-24	6	33*	8	2
COc1ccc(CNCCC(c2ccc(OC(C)C)cc2)C(C)C)cc1OC (stereo not given)	-17	18	-9	16	7	-35
CN(Cc1cccc2cnccc12)C(=O)CCc1nnc(CCc2ccccc2)o1	0	16	-8	3	17*	0
Cc1cc(C)c2c(CN3CCN(Cc4ccc5c(c4)OCO5)CC3)cc(=O)oc2c1C	-8	16	-4	-12	0	-6
O=C(Nc1ccccc1)Nc1ccc(Br)c(Cl)c1	-13	3	0	28	13	27*
O=C1/C(=C\c2ccc(O)cc2)SC(=S)N1c1cccnc1	-10	11	17*	19	17*	7
Cc1ccc(NC(=O)CSCC(=O)Nc2ccccc2N2CCCCC2)cc1	10	6	0	-7	-1	9
